This is an account of results in PubChem BioAssay (EPA / NIEHS).

Common to all, as to conditions: mRNA level, 48 h; actives raise or lower the signal
Read-out in assay [1]: Cytochrome P450 (CYP24A1), CYP24A1 (gene 1591)
Put plainly: LTEA_HepaRG_CYP24A1: Life Technologies and Expression Analysis (LTEA) Assay for Cytochrome P450 (CYP24A1) using HepaRG (AID 2283478). The procedure, abridged: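 HepaRG, 48 h chemical exposure, 8-pt half-log CRC from 100 uM, 0.5% DMSO vehicle, duplicates. Endpoint: CYP24A1 mRNA by Fluidigm TaqMan qRT-PCR, normalized ACTB/GAPDH/POLR2A; gain/loss fit vs DMSO.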

Read-out in assay [2]: Cytochrome P450 (CYP1A2), CYP1A2 (gene 1544)
Put plainly: LTEA_HepaRG_CYP1A2: Life Technologies and Expression Analysis (LTEA) Assay for Cytochrome P450 (CYP1A2) using HepaRG (AID 2283479). The procedure, abridged:
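CYP1A2 transcript induction or loss, quantified by Fluidigm qRT-PCR against three housekeeping genes, was fitted bidirectionally against 0.5% DMSO controls. Human HepaRG cells received eight half-log concentrations from 100 uM over 48 h.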

Read-out in assay [3]: cysteine-aspartic acid protease (CASP8), CASP8 (gene 841)
The experiment in a line: LTEA_HepaRG_CASP8: Life Technologies and Expression Analysis (LTEA) Assay for cysteine-aspartic acid protease (CASP8) using HepaRG (AID 2283480). The procedure, abridged:
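HepaRG, 48 h exposure, duplicate wells; 8 conc, half-log from 100 uM, 0.5% DMSO. Serum-free induction medium. CASP8 mRNA by TaqMan qRT-PCR, norm. ACTB/GAPDH/POLR2A; gain/loss fitted vs DMSO.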

Read-out in assay [4]: Cytochrome P450 (CYP2B6), CYP2B6 (gene 1555)
Put plainly: LTEA_HepaRG_CYP2B6: Life Technologies and Expression Analysis (LTEA) Assay for Cytochrome P450 (CYP2B6) using HepaRG (AID 2283481). The procedure, abridged:
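HepaRG cells plated 48 h, switched to serum-free induction medium, then dosed 48 h (8 points, half-log from 100 uM, 0.5% DMSO). RNA isolated; CYP2B6 expression measured by qRT-PCR; gain or loss fitted relative to DMSO.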

Read-out in assay [5]: Cytochrome P450 2C19 (Homo sapiens) (UniProt P33261)
Put plainly: LTEA_HepaRG_CYP2C19: Life Technologies and Expression Analysis (LTEA) Assay for CYP2C19 using HepaRG (AID 2283482). The procedure, abridged:
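Transcript levels of CYP2C19 were quantified by qRT-PCR after HepaRG cells were treated for 48 hours with test chemicals up to 100 uM (eight half-log concentrations, 0.5% DMSO vehicle). Gain or loss of signal was fitted relative to DMSO.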

Read-out in a further assay: CYP2C8 (gene 1558)
The experiment in a line: LTEA_HepaRG_CYP2C8: Life Technologies and Expression Analysis (LTEA) Assay for CYP2C8 using HepaRG (AID 2283483). The procedure, abridged: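 CYP2C8 mRNA induction or loss, by qRT-PCR normalized to ACTB/GAPDH/POLR2A, is read in HepaRG cells after 48 h treatment. Concentrations run from 100 uM down in half-log dilutions, with 0.5% DMSO as vehicle and baseline.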

Read-out in another assay: CYP2C9 (gene 1559)
Put plainly: LTEA_HepaRG_CYP2C9: Life Technologies and Expression Analysis (LTEA) Assay for CYP2C9 using HepaRG (AID 2283484). The procedure, abridged: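 Cells plated 48 h, switched to serum-free induction medium, then treated in duplicate for 48 h at eight concentrations (max 100 uM, 0.5% DMSO). RNA then analysed by qRT-PCR for CYP2C9; curves fitted in both directions relative to DMSO.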

Read-out in a further assay: CYP2E1 (gene 1571)
Put plainly: LTEA_HepaRG_CYP2E1: Life Technologies and Expression Analysis (LTEA) Assay for CYP2E1 using HepaRG (AID 2283485). The procedure, abridged: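 HepaRG cells, plated 48 h, then exposed 48 h in serum-free induction medium to eight half-log concentrations from 100 uM in 0.5% DMSO, duplicate. CYP2E1 mRNA by qRT-PCR, normalized to ACTB/GAPDH/POLR2A; bidirectional fit versus DMSO.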

Read-out in the next assay: CYP4A11 (gene 1579)
The experiment in a line: LTEA_HepaRG_CYP4A11: Life Technologies and Expression Analysis (LTEA) Assay for CYP4A11 using HepaRG (AID 2283486). The procedure, abridged:
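HepaRG, 48 h chem exposure, 8 conc (100 uM top, half-log), 0.5% DMSO vehicle; qRT-PCR readout, housekeeping-gene normalized; bidirectional curve fit vs DMSO baseline.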

Read-out in assay [6]: Cytochrome P450 3A4 (Homo sapiens) (UniProt P08684)
Put plainly: LTEA_HepaRG_CYP3A4: Life Technologies and Expression Analysis (LTEA) Assay for CYP3A4 using HepaRG (AID 2283487). The procedure, abridged:
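In a human hepatic line (HepaRG), duplicate wells were treated 48 h with up to 100 uM chemical in half-log dilutions. Endpoint: CYP3A4 mRNA induction or loss relative to 0.5% DMSO vehicle, by qRT-PCR.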

Read-out in assay [7]: Pro-epidermal growth factor (Homo sapiens) (UniProt P01133)
Put plainly: LTEA_HepaRG_EGF: Life Technologies and Expression Analysis (LTEA) Assay for Epidermal growth factor (EGF) using HepaRG (AID 2283489). The procedure, abridged:
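HepaRG, 48 h dosing, 100 uM top, half-log x8, 0.5% DMSO. Readout: TaqMan qRT-PCR (Fluidigm array), housekeeping-normalized. Gain or loss of signal fit vs DMSO.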

Read-out in assay [8]: Early growth response protein 1 (EGR1) transcription factor, EGR1 (gene 1958)
The experiment in a line: LTEA_HepaRG_EGR1: Life Technologies and Expression Analysis (LTEA) Assay for Early growth response protein 1 (EGR1) transcription factor using HepaRG (AID 2283490). The procedure, abridged:
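Read-out is EGR1 mRNA level by qRT-PCR, normalized to three housekeeping genes and analysed for gain or loss of signal against 0.5% DMSO. Source cells: human HepaRG, treated 48 h at up to 100 uM in half-log dilutions.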

Read-out in assay [9]: Ezrin (EZR), EZR (gene 7430)
Put plainly: LTEA_HepaRG_EZR: Life Technologies and Expression Analysis (LTEA) Assay for Ezrin (EZR) using HepaRG (AID 2283491). The procedure, abridged:
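Gain or loss of EZR mRNA is scored relative to 0.5% DMSO in human HepaRG cultures treated 48 h with test chemicals in duplicate, eight half-log concentrations from 100 uM.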

Read-out in assay [10]: Cytochrome P450 3A7 (Homo sapiens) (UniProt P24462)
Put plainly: LTEA_HepaRG_CYP3A7: Life Technologies and Expression Analysis (LTEA) Assay for CYP3A7 using HepaRG (AID 2283492). The procedure, abridged: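 Human HepaRG liver cells, 48 h post-plating, switched to serum-free induction medium and exposed in duplicate for 48 h. Dosing: 100 uM top, half-log dilutions, 8 points, 0.5% DMSO vehicle. Read-out: CYP3A7 mRNA, gain or loss fitted against DMSO baseline.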

Read-out in the next assay: CYP3A5 (gene 1577)
The experiment in a line: LTEA_HepaRG_CYP3A5: Life Technologies and Expression Analysis (LTEA) Assay for CYP3A5 using HepaRG (AID 2283493). The procedure, abridged:
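HepaRG cells, plated 48 h then in serum-free induction medium, dosed in duplicate for 48 h with eight half-log concentrations up to 100 uM in 0.5% DMSO. Gene mRNA by Fluidigm TaqMan qRT-PCR, normalized to ACTB, GAPDH, POLR2A.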

Read-out in assay [11]: Fatty Acid-Binding Protein 1 (FABP1), FABP1 (gene 2168)
Put plainly: LTEA_HepaRG_FABP1: Life Technologies and Expression Analysis (LTEA) Assay for Fatty Acid-Binding Protein 1 (FABP1) using HepaRG (AID 2283494). The procedure, abridged: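 HepaRG, 48 h post-plating switched to serum-free induction medium, then dosed 48 h (duplicate, 8 pts, ≤100 uM, 0.5% DMSO). RNA → Fluidigm TaqMan qRT-PCR, FABP1 normed to ACTB/GAPDH/POLR2A. Bidirectional curve fit vs DMSO.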

Read-out in assay [12]: Cytochrome P450 7A1 (Homo sapiens) (UniProt P22680)
Put plainly: LTEA_HepaRG_CYP7A1: Life Technologies and Expression Analysis (LTEA) Assay for Cytochrome P450 7A1 (CYP7A1) using HepaRG (AID 2283496). The procedure, abridged: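 HepaRG cells plated 48 h, then switched to serum-free induction medium and exposed in duplicate for 48 h to 8-point half-log series from 100 uM in 0.5% DMSO. CYP7A1 mRNA by qRT-PCR (TaqMan), normalized to ACTB/GAPDH/POLR2A; bidirectional fit versus DMSO.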

Read-out in assay [13]: Glutathione S-Transferase (GSTA2), GSTA2 (gene 2939)
The experiment in a line: LTEA_HepaRG_GSTA2: Life Technologies and Expression Analysis (LTEA) Assay for Glutathione S-Transferase (GSTA2) using HepaRG (AID 2283497). The procedure, abridged: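 HepaRG, 48 h dosing, 8-pt half-log CRC from 100 uM, 0.5% DMSO vehicle, n=2; RNA → Fluidigm TaqMan qRT-PCR; GSTA2 vs ACTB/GAPDH/POLR2A; gain/loss fit vs DMSO.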

Read-out in assay [14]: DNA damage-inducible transcript 3 (DDIT3), DDIT3 (gene 1649)
The experiment in a line: LTEA_HepaRG_DDIT3: Life Technologies and Expression Analysis (LTEA) Assay for DNA damage-inducible transcript 3 (DDIT3) using HepaRG (AID 2283488). The procedure, abridged:
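HepaRG cells, 48 h after plating, exposed 48 h in serum-free induction medium to 8 half-log concentrations up to 100 uM in 0.5% DMSO, in duplicate. DDIT3 mRNA measured by TaqMan qRT-PCR, normalized to ACTB, GAPDH and POLR2A. Fitted bidirectionally against DMSO.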

The structures appear in SMILES notation. The source made the active and inactive calls. The calls were made as follows: active = hit-call score of the fitted dose curve at least 0.9, where 1 is the maximum; inactive = score below 0.9.

Sequence of Cytochrome P450 3A4 (Homo sapiens) (P08684 whole entry, looked up): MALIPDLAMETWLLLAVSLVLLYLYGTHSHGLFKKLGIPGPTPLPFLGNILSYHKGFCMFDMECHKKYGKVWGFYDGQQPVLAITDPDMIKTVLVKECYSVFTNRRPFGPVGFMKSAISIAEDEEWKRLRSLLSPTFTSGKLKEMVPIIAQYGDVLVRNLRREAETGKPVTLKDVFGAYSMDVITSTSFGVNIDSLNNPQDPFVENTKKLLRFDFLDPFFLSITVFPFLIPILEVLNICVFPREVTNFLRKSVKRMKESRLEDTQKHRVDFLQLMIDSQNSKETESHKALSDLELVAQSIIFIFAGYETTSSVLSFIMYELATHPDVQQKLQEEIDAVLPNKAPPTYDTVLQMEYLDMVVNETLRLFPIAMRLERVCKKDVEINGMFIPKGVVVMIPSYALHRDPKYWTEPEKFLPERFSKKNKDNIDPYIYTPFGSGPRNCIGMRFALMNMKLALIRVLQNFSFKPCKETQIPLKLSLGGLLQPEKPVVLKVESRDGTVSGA
Sequence of Cytochrome P450 3A7 (Homo sapiens) (P24462 whole entry, looked up): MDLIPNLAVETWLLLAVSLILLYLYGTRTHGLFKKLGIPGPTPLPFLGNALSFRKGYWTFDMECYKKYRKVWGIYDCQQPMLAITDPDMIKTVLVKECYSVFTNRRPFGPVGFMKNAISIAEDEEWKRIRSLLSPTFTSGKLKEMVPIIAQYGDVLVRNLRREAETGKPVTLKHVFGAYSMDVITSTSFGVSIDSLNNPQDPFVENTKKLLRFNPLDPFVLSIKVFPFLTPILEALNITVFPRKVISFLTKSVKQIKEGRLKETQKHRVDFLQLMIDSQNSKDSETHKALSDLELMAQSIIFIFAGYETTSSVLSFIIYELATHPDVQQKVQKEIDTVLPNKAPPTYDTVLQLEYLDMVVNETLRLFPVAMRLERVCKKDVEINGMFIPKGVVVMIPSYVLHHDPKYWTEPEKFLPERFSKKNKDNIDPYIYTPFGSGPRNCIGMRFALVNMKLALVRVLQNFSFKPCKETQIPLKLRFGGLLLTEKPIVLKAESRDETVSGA
Sequence of Cytochrome P450 2C19 (Homo sapiens) (P33261 whole entry, looked up): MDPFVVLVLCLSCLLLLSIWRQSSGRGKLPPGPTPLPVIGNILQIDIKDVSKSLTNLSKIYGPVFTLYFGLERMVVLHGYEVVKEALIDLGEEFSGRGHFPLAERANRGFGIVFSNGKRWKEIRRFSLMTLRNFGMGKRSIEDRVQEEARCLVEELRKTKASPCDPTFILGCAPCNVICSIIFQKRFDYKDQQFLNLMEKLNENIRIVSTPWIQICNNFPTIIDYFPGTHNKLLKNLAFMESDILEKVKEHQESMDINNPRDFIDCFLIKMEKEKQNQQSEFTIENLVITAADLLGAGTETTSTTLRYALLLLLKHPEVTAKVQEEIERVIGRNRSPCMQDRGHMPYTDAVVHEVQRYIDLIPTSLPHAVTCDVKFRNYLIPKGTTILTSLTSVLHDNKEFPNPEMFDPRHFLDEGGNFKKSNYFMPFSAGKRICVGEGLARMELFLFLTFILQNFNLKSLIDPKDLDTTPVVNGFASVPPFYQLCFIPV

As for `CC(=O)c1ccccc1`, the result (in assay [1]; in [2]; in assay [3]; in assay [4]; in assay [5]; with CYP2C8 (gene 1558)) was inactive. Besides, the result (with CYP2C9 (gene 1559); with CYP2E1 (gene 1571); with CYP4A11 (gene 1579); in [6]; in [7]; in [8]) was inactive. For the same compound, the compound was classed as inactive (in assay [9]; in assay [10]; with CYP3A5 (gene 1577); in assay [11]; in assay [12]; in assay [13]).
For `NC(=O)N(O)[C@@H]1COc2cc(OCc3ccccc3)ccc21`, the compound was classed as inactive (in assay [1]; in assay [3]; in assay [5]; in the assay with CYP2C8 (gene 1558); in the assay with CYP2C9 (gene 1559); with CYP4A11 (gene 1579)). For the same compound, the result in assay [6], in assay [14], in [7], in assay [8], in assay [9] and in assay [10] was inactive. Further, the compound was classed as inactive (with CYP3A5 (gene 1577); in [11]; in assay [12]; in assay [13]). In addition, the AC50 in assay [2] was 50 µM (active); in assay [4], 16.2 µM (active); with CYP2E1 (gene 1571) it was 50 µM (active).
Take `NC(=O)NN=Cc1ccc([N+](=O)[O-])o1`: the AC50 in [1] was 0.456 µM (active); in assay [2] it was 0.377 µM (active); with CYP2E1 (gene 1571), 19 µM (active); in [7], 50 µM (active); in [11] it was 25.7 µM (active); in assay [12], 13.6 µM (active). Further, the compound was called inactive (in assay [3]; in [4]; in [5]; with CYP2C8 (gene 1558); in the assay with CYP2C9 (gene 1559); with CYP4A11 (gene 1579)). Moreover, the call (in assay [6]; in [14]; in [8]; in assay [9]; in assay [10]; in the assay with CYP3A5 (gene 1577)) was inactive. Also, in [13], the outcome was inactive.
`OC(CCl)CCl`: the outcome (in [1]; in assay [2]; in assay [3]; in assay [4]; in assay [5]; with CYP2C8 (gene 1558)) was inactive. For the same compound, the result (with CYP2C9 (gene 1559); with CYP2E1 (gene 1571); in the assay with CYP4A11 (gene 1579); in [6]; in assay [7]; in [8]) was inactive. In addition, the compound was classed as inactive (in assay [9]; in assay [10]; in the assay with CYP3A5 (gene 1577); in assay [11]; in assay [12]; in [13]).
